Screen size: about 5,500 compounds; about 2,000 (36%) were called active. Not shown: some 18% with an inconclusive outcome. Rule as the data show it: active = normalized growth mostly below about 0.91 (no sharp cut-off); inconclusive = no clear call, values can overlap the other calls; inactive = mostly above about 0.92. The list shows a part of the results.
Assay: chemical genetic growth profiling, strain panel (AID 1159580);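 also: tested at 20 µM; growth read once vehicle control cultures reached saturation at 30 °C; 1 = growth at the plate median or of vehicle wells; lower values mean less growth of the strain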
Conditions: growth OD
[1] = S. cerevisiae deletion strains, locus YAL013W, strain DEP1, active compounds read low
[2] = S. cerevisiae deletion strains, locus YBR229C, strain ROT2, active compounds read low
[3] = S. cerevisiae deletion strains, locus YDL101C, strain DUN1, active compounds read low
[4] = S. cerevisiae deletion strains, locus YDR150W, strain NUM1, active compounds read low
[5] = S. cerevisiae deletion strains, locus YEL061C, strain CIN8, active compounds read low
[6] = S. cerevisiae deletion strains, locus YGR078C, strain PAC10, active compounds read low
[7] = S. cerevisiae deletion strains, locus YHR030C, strain SLT2, active compounds read low
[8] = S. cerevisiae deletion strains, locus YJR043C, strain POL32, active compounds read low
[9] = S. cerevisiae deletion strains, locus YJR075W, strain HOC1, active compounds read low
[10] = S. cerevisiae deletion strains, locus YLR039C, strain RIC1, active compounds read low
[11] = S. cerevisiae deletion strains, locus YLR262C, strain YPT6, active compounds read low
[12] = S. cerevisiae deletion strains, locus YMR263W, strain SAP30, active compounds read low
[13] = S. cerevisiae deletion strains, locus YMR307W, strain GAS1, active compounds read low
[14] = S. cerevisiae deletion strains, locus YNL128W, strain TEP1, active compounds read low
[15] = S. cerevisiae deletion strains, locus YNL153C, strain GIM3, active compounds read low
[16] = S. cerevisiae deletion strains, locus YNL322C, strain KRE1, active compounds read low
[17] = S. cerevisiae deletion strains, locus YOL006C, strain TOP1, active compounds read low
[18] = S. cerevisiae deletion strains, locus YPL055C, strain LGE1, active compounds read low
[19] = S. cerevisiae deletion strains, locus YPL241C, strain CIN2, active compounds read low
[20] = S. cerevisiae deletion strains, locus YAL040C, strain CLN3, active compounds read low
[21] = S. cerevisiae deletion strains, locus YCL061C, strain MRC1 (second series), active compounds read low
[22] = S. cerevisiae deletion strains, locus YER002W, strain NOP16, active compounds read low
[23] = S. cerevisiae deletion strains, locus YNL175C, strain NOP13, active compounds read low
[24] = S. cerevisiae deletion strains, locus YNL197C, strain WHI3, active compounds read low
[25] = S. cerevisiae deletion strains, locus YNL224C, strain SQS1, active compounds read low
[26] = S. cerevisiae deletion strains, locus YOR083W, strain WHI5 (second series), active compounds read low

Measured: normalized growth

CCCCCCC(C)OC(=O)COc1cc(Cl)c(Cl)cc1Cl (stereo not drawn)
inactive: [1] 0.994 | S. cerevisiae deletion strains, locus YBR021W, strain FUR4, active compounds read low 0.985 | [2] 1 | S. cerevisiae deletion strains, locus YCL029C, strain bik1, active compounds read low 0.992 | S. cerevisiae deletion strains, locus YDL035C, strain GPR1, active compounds read low 1 | S. cerevisiae deletion strains, locus YDL074C, strain BRE1, active compounds read low 1 | [3] 1 | S. cerevisiae deletion strains, locus YDL134C, strain PPH21, active compounds read low 1.01 | S. cerevisiae deletion strains, locus YDL185W, strain tfp1, active compounds read low 0.995 | S. cerevisiae deletion strains, locus YDL192W, strain arf1, active compounds read low 0.995 | S. cerevisiae deletion strains, locus YDR101C, strain arx1, active compounds read low 0.993 | [4] 1 | S. cerevisiae deletion strains, locus YDR162C, strain NBP2, active compounds read low 0.964 | S. cerevisiae deletion strains, locus YDR318W, strain mcm21, active compounds read low 0.989 | S. cerevisiae deletion strains, locus YDR388W, active compounds read low 0.992 | S. cerevisiae deletion strains, locus YDR502C, strain sam2, active compounds read low 0.997 | [5] 1 | S. cerevisiae deletion strains, locus YER110C, active compounds read low 0.993 | S. cerevisiae deletion strains, locus YER155C, strain BEM2, active compounds read low 0.984 | S. cerevisiae deletion strains, locus YER167W, strain BCK2, active compounds read low 0.995 | S. cerevisiae deletion strains, locus YGL078C, strain dbp3, active compounds read low 0.985 | S. cerevisiae deletion strains, locus YGL086W, strain mad1, active compounds read low 0.988 | S. cerevisiae deletion strains, locus YGL248W, strain PDE1, active compounds read low 0.993 | [6] 0.995 | S. cerevisiae deletion strains, locus YGR135W, strain pre9, active compounds read low 0.994 | S. cerevisiae deletion strains, locus YGR229C, strain SMI1, active compounds read low 0.952 | S. cerevisiae deletion strains, locus YGR252W, strain gcn5, active compounds read low 0.99 | [7] 0.978 | S. cerevisiae deletion strains, locus YHR079C, strain IRE1 (second series), active compounds read low 0.986 | S. cerevisiae deletion strains, locus YHR094C, strain hxt1, active compounds read low 0.983 | S. cerevisiae deletion strains, locus YHR129C, strain ARP1, active compounds read low 1 | S. cerevisiae deletion strains, locus YHR200W, strain rpn10, active compounds read low 0.987 | S. cerevisiae deletion strains, locus YIL066C, strain RNR3, active compounds read low 0.975 | S. cerevisiae deletion strains, locus YIL073C, strain SPO22, active compounds read low 0.948 | S. cerevisiae deletion strains, locus YIL125W, strain kgd1, active compounds read low 0.988 | S. cerevisiae deletion strains, locus YIR030C, strain dcg1, active compounds read low 0.983 | S. cerevisiae deletion strains, locus YJL095W, strain BCK1, active compounds read low 0.997 | S. cerevisiae deletion strains, locus YJL134W, strain LCB3, active compounds read low 1.01 | S. cerevisiae deletion strains, locus YJL168C, strain set2, active compounds read low 0.988 | S. cerevisiae deletion strains, locus YJL187C, strain SWE1 (second series), active compounds read low 0.997 | [8] 0.988 | [9] 1.01 | S. cerevisiae deletion strains, locus YKL009W, strain mrt4, active compounds read low 1 | S. cerevisiae deletion strains, locus YKL068W, active compounds read low 0.989 | S. cerevisiae deletion strains, locus YKL085W, strain MDH1 (second series), active compounds read low 0.986 | S. cerevisiae deletion strains, locus YKL085W, strain MDH1, active compounds read low 0.986 | S. cerevisiae deletion strains, locus YKL190W, strain CNB1, active compounds read low 1 | S. cerevisiae deletion strains, locus YKR001C, strain vps1, active compounds read low 0.996 | [10] 0.95 | S. cerevisiae deletion strains, locus YLR058C, strain SHM2, active compounds read low 0.999 | S. cerevisiae deletion strains, locus YLR102C, strain apc9, active compounds read low 0.998 | [11] 0.946 | S. cerevisiae deletion strains, locus YLR268W, strain sec22, active compounds read low 0.99 | S. cerevisiae deletion strains, locus YLR330W, strain CHS5, active compounds read low 1 | S. cerevisiae deletion strains, locus YLR342W, strain FKS1 (second series), active compounds read low 1.05 | S. cerevisiae deletion strains, locus YLR371W, strain rom2, active compounds read low 0.993 | S. cerevisiae deletion strains, locus YLR418C, strain cdc73, active compounds read low 0.947 | S. cerevisiae deletion strains, locus YML016C, strain PPZ1, active compounds read low 1.01 | S. cerevisiae deletion strains, locus YML032C, strain rad52, active compounds read low 0.994 | S. cerevisiae deletion strains, locus YML124C, strain tub3, active compounds read low 0.985 | S. cerevisiae deletion strains, locus YMR078C, strain ctf18, active compounds read low 0.989 | S. cerevisiae deletion strains, locus YMR223W, strain ubp8, active compounds read low 0.99 | [12] 1.01 | [13] 0.86 | S. cerevisiae deletion strains, locus YNL067W, strain RPL9B, active compounds read low 0.994 | [14] 0.995 | [15] 0.996 | S. cerevisiae deletion strains, locus YNL233W, strain BNI4, active compounds read low 0.996 | S. cerevisiae deletion strains, locus YNL250W, strain rad50, active compounds read low 0.982 | S. cerevisiae deletion strains, locus YNL271C, strain bni1, active compounds read low 0.997 | S. cerevisiae deletion strains, locus YNL298W, strain CLA4, active compounds read low 0.991 | S. cerevisiae deletion strains, locus YNL307C, strain MCK1, active compounds read low 0.973 | [16] 1 | S. cerevisiae deletion strains, locus YNR052C, strain pop2, active compounds read low 0.993 | [17] 0.963 | S. cerevisiae deletion strains, locus YOL012C, strain htz1 1.39 | S. cerevisiae deletion strains, locus YOL147C, strain pex11, active compounds read low 0.984 | S. cerevisiae deletion strains, locus YOR061W, strain CKA2, active compounds read low 1 | S. cerevisiae deletion strains, locus YOR069W, strain VPS5, active compounds read low 1 | S. cerevisiae deletion strains, locus YOR136W, strain idh2, active compounds read low 0.986 | S. cerevisiae deletion strains, locus YOR144C, strain elg1, active compounds read low 0.986 | S. cerevisiae deletion strains, locus YOR184W, strain ser1, active compounds read low 0.992 | S. cerevisiae deletion strains, locus YOR316C, strain cot1, active compounds read low 0.994 | [18] 0.999 | [19] 0.999 | S. cerevisiae deletion strains, locus YPR119W, strain clb2, active compounds read low 0.982 | S. cerevisiae deletion strains, locus YPR141C, strain kar3, active compounds read low 0.997 | S. cerevisiae deletion strains, locus YPR163C, strain tif3, active compounds read low 0.985 | S. cerevisiae deletion strains, locus YPR167C, strain met16, active compounds read low 0.992 | S. cerevisiae deletion strains, strain wtn01, active compounds read low 0.983 | S. cerevisiae strains, strain wild type, active compounds read low 0.999

OC1(c2ccc(F)cc2)Cc2ccccc2C2=NCCN21 (stereo not drawn)
inactive: [1] 0.99 | [2] 0.987 | [3] 0.997 | [4] 0.932 | [5] 0.993 | [6] 0.98 | [7] 0.903 | S. cerevisiae deletion strains, locus YHR087W, strain rtc3, active compounds read low 0.987 | S. cerevisiae deletion strains, locus YJL187C, strain SWE1, active compounds read low 1.01 | [8] 1 | [9] 0.961 | [10] 0.975 | S. cerevisiae deletion strains, locus YLR058C, strain SHM2 (second series), active compounds read low 0.983 | S. cerevisiae deletion strains, locus YLR085C, strain ARP6, active compounds read low 0.954 | [11] 0.968 | S. cerevisiae deletion strains, locus YML094W, strain GIM5, active compounds read low 0.982 | S. cerevisiae deletion strains, locus YMR219W, strain ESC1, active compounds read low 0.998 | [12] 0.894 | [13] 0.925 | [15] 0.985 | S. cerevisiae deletion strains, locus YNL298W, strain CLA4 (second series), active compounds read low 0.986 | [16] 0.992 | S. cerevisiae deletion strains, locus YNR030W, strain Alg12, active compounds read low 0.98 | [17] 0.93 | [18] 0.866 | [19] 0.986 | S. cerevisiae deletion strains, locus YPR135W, strain CTF4, active compounds read low 0.915

OC(CN1CCN(c2cccc(Cl)c2)CC1)C(c1ccccc1)c1ccccc1 (stereo not drawn)
active: [22] 1.19 [resistant] | [26] 1.17 [resistant]
inactive: [20] 0.979 | [21] 0.986 | [4] 0.985 | [6] 1.01 | [12] 0.997 | [15] 0.992 | [23] 1.09 | [24] 0.992 | [25] 1.01 | [16] 0.97

Clc1cccc(N2CCNCC2)c1
inactive: [20] 0.974 | [21] 0.983 | [22] 0.981 | [6] 0.996 | [13] 0.991 | [14] 0.981 | [15] 0.985 | [23] 0.97 | [24] 0.979 | [25] 0.984 | [16] 0.996 | [26] 0.962 | [19] 0.982
